{"source": "the OligoGym collection"}
{"target": "POLG", "assay": "pooled miR-30 sensor sort-seq; sequence = guide strand", "details": "shRNA"}
{"sequence": "ATTACAGCTATTACCATCCTTG", "sensor-assay potency score (higher = more potent)": -0.0536}
{"sequence": "TTGTAGGCAAACATGCACCTGG", "sensor-assay potency score (higher = more potent)": 0.0528}
{"sequence": "TTGGCTGCTATCCACAGACTGC", "sensor-assay potency score (higher = more potent)": -1.02}
{"sequence": "TTAAACTGCATTAGTAAGCGCT", "sensor-assay potency score (higher = more potent)": -0.404}
{"sequence": "TTGAACATTTCTGACTCTGTGC", "sensor-assay potency score (higher = more potent)": 0.0886}
{"sequence": "TTATTGAACATTTCTGACTCTG", "sensor-assay potency score (higher = more potent)": 0.362}
{"sequence": "TTGTCCTGTAGTCCACACCGAT", "sensor-assay potency score (higher = more potent)": -1.34}
{"sequence": "TTTAGGTGTGACCCGCATCTGC", "sensor-assay potency score (higher = more potent)": -1.03}
{"sequence": "TTCCTCATCATAGTCGGGGTGC", "sensor-assay potency score (higher = more potent)": 0.36}
{"sequence": "TATGGCACTATTGTCAGTGAGC", "sensor-assay potency score (higher = more potent)": -0.848}
{"sequence": "TAATCCAGTTCTTCTACCGTTT", "sensor-assay potency score (higher = more potent)": -0.468}
{"sequence": "TATTGAACATTTCTGACTCTGT", "sensor-assay potency score (higher = more potent)": 0.187}
{"target": "POLH", "assay": "pooled miR-30 sensor sort-seq; sequence = guide strand", "details": "shRNA"}
{"sequence": "TTACAGTTCTTGATGACAGTAA", "sensor-assay potency score (higher = more potent)": 0.425}
{"sequence": "TAGAAGCAGACTTTTCTGCTTA", "sensor-assay potency score (higher = more potent)": 0.259}
{"sequence": "TAGCTTTTGTAGTCTCTCTTGT", "sensor-assay potency score (higher = more potent)": -0.253}
{"sequence": "TTTAGAGGATTCTTCTAGCTTC", "sensor-assay potency score (higher = more potent)": 0.456}
{"sequence": "TACACGAATGCTCACAACCAGC", "sensor-assay potency score (higher = more potent)": -1.33}
